Results taken from PubChem BioAssay AID2685 (National Center for Advancing Translational Sciences (NCATS), 2010).
About 2,100 (0.66%) of roughly 320,000 compounds were called active. Not shown: some 53% with an inconclusive outcome. The call rests on the fitted dose curve; in most records, active means well fitted inhibition curve with a large enough effect in the signal ratio, with a control signal flat (not every such curve was filed as active); inconclusive means small, poorly fitted or top-dose-only effect, or effect the other way, or a change in a side signal; inactive means flat fitted curve, though single readings scatter; the % refers to the signal ratio. Shown is part of a subset that was picked to be rich in actives.

assay: qHTS Assay for Lipid Storage Modulators in Drosophila S3 Cells; conditions: BODIPY lipid droplet fluorescence, 18-24 h, cells fed with added oleic acid; cell number change: measured here: cell count max response; series mostly up to 46.1 µM;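 on cell number change: cells counted by Cell Tracker Red CMTPX staining in the red channel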
Outline: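 Laser-scanning cytometry quantifies lipid droplet accumulation (500–530 nm total intensity; droplet/cell object ratio) in oleic acid-fed (400 uM added) Drosophila S3 cells treated with a concentration series. 20 uM Triacsin C defined 100% inhibition.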
Potency means the concentration at half of the fitted maximal effect.

SMILES	Potency	cell number change
Cc1ccccc1-n1nc(C)c2cc(C(=O)N3CCN(S(=O)(=O)c4ccc(Cl)cc4)CC3)sc21	inactive	-4.24%
COc1cc2c(cc1OC)n(CC(=O)NC1CCCCCC1)n1c(C)cc(=O)nc21	8.2 µM (active)	-21.9%
Cc1ccc(NS(=O)(=O)c2cc(C(=O)N3CCN(C)CC3)ccc2C)cc1C	inactive	–
O=C(O)c1c2c(nc3ccc(Cl)cc13)CCC2	0.0517 µM (active)	–
CCO[C@H]1OC(C(=O)NCc2nc3ccccc3[nH]2)=C[C@@H](C2CCCCC2)[C@@H]1CCCO	inactive	-1.73%
O=C(c1cccs1)N1CCC(c2nc3c(nnn3Cc3cccc(Cl)c3)c(=O)[nH]2)CC1	inactive	-4.62%
COc1ccc(S(=O)(=O)N(C)CC(=O)N2CCCC2)cc1	inactive	-6.74%
O=C(CN(C(=O)CCC(=O)Nc1nccs1)c1ccc2c(c1)OCO2)NCC1CCCO1 (stereo unspecified)	inactive	2.62%
CN(CC(=O)NCc1ccc(F)cc1)S(=O)(=O)c1ccc2c(c1)c(=O)n(C)c(=O)n2C	inactive	–
CCN1CCN(CCNC(=O)c2ccc(CS(=O)c3ccc(Cl)cc3)o2)CC1 (stereo unspecified)	inactive	–
Cc1ccc(C)c(S(=O)(=O)N2CCN(C(=O)c3ccc(C)s3)CC2)c1	inactive	6.27%
O=C(O)c1ccc(Sc2nnc(-c3cccc(Br)c3)o2)c([N+](=O)[O-])c1	25.9 µM (active)	-23.6%
CCn1cnc2c(Nc3cc(F)cc(F)c3)nc(C#N)nc21	0.651 µM (active)	-24.3%
CCN1c2ccc(S(=O)(=O)N3CCOCC3)cc2N(Cc2ccc(OC)cc2)C1C (stereo unspecified)	inactive	13.6%
COc1ccc2nc(NC(=O)CCN3C(=S)NC(C)(C)CC3C)sc2c1 (stereo unspecified)	inactive	–
Cc1ccc(-c2c(C(=O)N/N=C/c3c[nH]c4ccccc34)nnn2-c2nonc2N)cc1	14.6 µM (active)	-29.2%
CCc1cc(=O)oc2c3c(cc(OCC(=O)NCCC(=O)O)c12)OC(C)(C)CC3	inactive	4.77%
O=C(CNC(=O)C1CCCCC1)Nc1cc(Cl)cc(Cl)c1	inactive	–
CC[C@H](C)NC(=O)CCCCCn1c(=S)[nH]c2c([nH]c3ccc(OC)cc32)c1=O	inactive	-11.2%
COCCN(C(=O)c1ccccc1F)c1nc(-c2ccc(OC)cc2)cs1	inactive	-17.2%
Nc1c(/C=C2/C=CC(=O)C(O)=C2)c(=O)nc2sc(CC(=O)N3CCCCC3)nn12	inactive	-19.8%
CC(C(=O)N1CCc2ccccc21)N1CCN(Cc2ccc(Cl)cc2)CC1 (stereo unspecified)	inactive	-3.17%
CCCCc1c(O)nc2sc3cc(OC)ccc3n2c1=O	10.3 µM (active)	9.25%
S=C(NC1CC1)N1CCCc2ccccc21	inactive	–
C[C@H](NC(N)=O)C(=O)Nc1ccc2c(c1)OCO2	inactive	-6.18%
CCOc1ccc(-n2cnnn2)cc1S(=O)(=O)NCCc1ccc(OC)c(OC)c1	inactive	–
CCOc1ccccc1C(=O)n1nc2nc(C)cc(C)c2c1N	inactive	6.26%
